Drawing on PubChem BioAssay AID504465 (National Center for Advancing Translational Sciences (NCATS), 2011), this text covers Potency for 100 molecules.

Each structure is given as a SMILES string. Among all 2,100 compounds or so, about 210 (10%) were called active. Roughly 53% stayed inconclusive and do not appear here. Calls follow the shape of the dose curve; as a rule, active = well fitted inhibition curve with a large enough effect; inconclusive = small, poorly fitted or top-dose-only effect, or effect the other way; inactive = no such curve, though single readings can be large or run the other way. The list shows a part of the results. A call without a number means that no potency is given here.
Potency is read from the fitted curve at half-maximal effect.

The nature of the test: IN Cell qHTS Assay for Inhibitors of the mTORC1 Signaling Pathway in MEF (Tsc2-/-, p53-/-) Cells: Sytravon. Also: nearly all actives have a fitted effect of over 60% in size. The following applies: phospho-rpS6 immunofluorescence, 24 h; series mostly up to 38.3 µM. The essentials: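 Immunofluorescence of rpS6 phosphorylation (Ser235/236) in mouse embryonic fibroblasts lacking Tsc2 and p53, after 24 h compound exposure; Hoechst-normalized signal imaged, each well scored as % active cells relative to rapamycin (7.5 nM) and DMSO controls.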
Regarding `CCN(CC)c1cc(C)c2cc(NC(=O)c3ccccc3Cl)ccc2n1`, the Potency entry is “inactive”.
The result for `Oc1ccccc1-c1nc(-c2cccs2)c(-c2cccs2)[nH]1` reads “inactive”; that for `CCC1=Nc2cc(C(=O)NC3CCCC3)ccc2Sc2ccc(Cl)cc21`, “inactive”.
Turning to `COc1ccc(NC(=O)c2c(C)oc3ccc(O)c(CN4CCCC(C)C4)c23)cc1` (stereo not given), the Potency result is “inactive”.
The result for `Cc1ccc(NC(=O)c2cc(S(=O)(=O)NCCC3=CCCCC3)ccc2F)cc1C` reads “inactive”.
For `O=C(Nc1cc(Cl)cc(Cl)c1)c1ccc(F)c(S(=O)(=O)NC2CCCCC2)c1`, the Potency result is “inactive”.
For the molecule `CCc1ccc(Sc2cc(C(=O)NCCCN3CCCC(C)C3)c3ccccc3n2)cc1` (stereo not given), the Potency entry was “inactive”.
As for `Cc1oc2ccc(O)c(CN(C)Cc3ccccc3)c2c1C(=O)Nc1cccc(Cl)c1C`, the Potency entry was “inactive”.
For `Cc1ccccc1CN1C(=O)C(O)(CC(=O)c2ccccc2)c2cc(Cl)ccc21` (stereo not given) the value was “inactive”; for `COc1ccc(-n2nnc(-c3nsc(NC(=O)c4ccc(C)c(C)c4)n3)c2C)cc1Cl`, “inactive”; for `Cc1cccc(N2CCN(c3ncnc4c3nc3n4CCCCC3)CC2C)c1` (stereo not given), 14.7 µM (active).
With `CC1CCCCN1CC(=O)N1CCCc2c1c(=O)oc1ccc(OCc3ccccc3)cc21` (stereo not given), the Potency was 13.1 µM (active).
The result for `CCc1ccc2c(c1)-c1ccccc1S(=O)(=O)N2CC(=O)N1CCC(C)CC1` reads “inactive”.
`CN(c1ccccc1)S(=O)(=O)c1ccc(NC(=O)c2nc(S(C)(=O)=O)ncc2Cl)cc1`: the Potency was 0.736 µM (active).
In the case of `COc1ccc(Nc2cc(C(=O)NCCCN(C)Cc3ccccc3)c3ccccc3n2)cc1OC`, the Potency result was “inactive”.
For `Cc1ccc2c(CNCCc3ccc(Cl)cc3)c(C(=O)O)n(Cc3ccc(F)cc3)c2c1`, the Potency entry was “inactive”.
Take `COc1ccc(Cl)cc1NC(=O)CCn1nc(C)cc1C`: the Potency result is “inactive”.
For `CCc1ccc(S(=O)(=O)c2nnn(-c3cccc(C)c3)c2N)cc1` the value was “inactive”; for `COC(=O)c1ccc(C2C=C(c3ccc(Cl)cc3)Nc3nc4ccccc4n32)cc1` (stereo not given), “inactive”.
Take `N=c1n(CCN2CCCCC2)c2ccccc2n1CC(O)COc1ccc(Cl)cc1Cl` (stereo not given): the Potency is 2.61 µM (active).
Regarding `CC(C)Oc1cccc(C2CC(=O)Nc3cc4c(cc32)OCO4)c1` (stereo not given), the Potency entry was “inactive”.
Consider `COC(=O)c1c(-c2ccc(Cl)cc2)noc1N1CCN(c2cc(C)ccc2C)CC1`, for which the Potency result was “inactive”.
As for `Cc1ccc(C(=O)n2nc(C)c(S(=O)(=O)N3CCCCCC3)c2C)cc1`, the Potency entry was “inactive”.
For `Cc1ccc(NC(=O)CCNS(=O)(=O)c2cccc3nonc23)cc1Cl` the value was “inactive”; for `O=C(NCc1ccccc1Cl)c1nnc(Cc2cccc(F)c2)o1`, “inactive”.
For `CCCCN(C)CC(O)Cn1cc(/C=C/C(=O)c2ccc(Br)cc2)c2ccccc21` (stereo not given) the value was “inactive”; for `COc1ccc(NC(=O)c2c(NCc3ccc(C)o3)sc3c2CCC(C)C3)cc1` (stereo not given), “inactive”; for `COc1ccc(-n2ncc3c(NCCCOC(C)C)ncnc32)cc1`, “inactive”.
In the case of `CC(C)N(C(=O)CSc1cn(CC(=O)N2CCCCCC2)c2ccccc12)C(C)C`, the Potency entry was “inactive”.
For `Cc1cccc(N2CCN(C(=O)Cn3nc(Cc4cccnc4)c4ccccc4c3=O)CC2)c1C` the value was “inactive”.
On to `COC(=O)c1c(NC(=O)c2ccc(S(=O)(=O)N3CCC(C)CC3)cc2)sc2c1CCN(C)C2`, for which the Potency entry was “inactive”.
Regarding `COc1ccc(Nc2nnc(-c3ccc(C)c(S(=O)(=O)N4CCN(C)CC4)c3)c3ccccc23)cc1`, the Potency was 16.5 µM (active).
For `COc1cccc(-n2c(SCc3cccc(C)c3)nc3c([nH]c4ccccc43)c2=O)c1` the value was “inactive”.
For `CCS(=O)(=O)c1ncc(Cl)c(C(=O)Nc2ccccc2)n1` the value was 2.61 µM (active).
For `CCOC(=O)c1c(NC(=O)c2nc(S(C)(=O)=O)ncc2Cl)sc(C(C)=O)c1C` the value was 5.85 µM (active); for `Cc1ccc(-c2noc(CCCC(=O)NCc3ccco3)n2)cc1`, “inactive”.
For `COc1ccc(OC)c(NC(=O)c2c(NCc3ccc(OC)c(OC)c3)sc3c2CCC(C)C3)c1` (stereo not given), the Potency entry was “inactive”.
For `O=C(NCCc1csc(-c2cccnc2)n1)c1cccc(C(F)(F)F)c1` the value was “inactive”.
For `Cc1ccc(-n2cnc3cc(C(=O)NCCC4=CCCCC4)ccc32)cc1Cl` the value was “inactive”.
The result for `COc1ccccc1Nc1c2c(nc3ccc(NC(=O)c4cccc(OC)c4OC)cc13)CCCC2` reads 5.85 µM (active); that for `O=C(NCc1ccco1)C1CCN(C(=O)N2CCOc3ccc(Cl)cc32)CC1`, “inactive”; that for `CN(CCCNC(=O)c1cc2c(Cl)nc3ccccc3c2s1)Cc1ccccc1`, 18.5 µM (active).
As to `Cc1cccc(-n2ncc3c(Nc4c(C)cc(C)cc4C)ncnc32)c1`, the Potency was 3.69 µM (active).
As for `O=C(Nc1ccc(Br)cc1F)c1cc(S(=O)(=O)NC2CCCC2)ccc1F`, the Potency result is “inactive”.
As to `CC(=O)N1c2ccc(S(=O)(=O)NCC3CCC(C(=O)Nc4cc(C)cc(C)c4)CC3)cc2CC1C` (stereo not given), the Potency entry is “inactive”.
Regarding `COc1ccccc1C(=O)Nc1ccc2nc(N3CCC(C)CC3)cc(C)c2c1`, the Potency result is “inactive”.
For `Cc1ccccc1S(=O)Cc1ccc(C(=O)N2CCN(c3cccc(C)c3C)CC2)o1` (stereo not given) the value was 3.69 µM (active).
Take `COc1ccc(C2C(=O)N(C3CCCCCC3)CC(=O)N2CCc2ccccc2)cc1` (stereo not given): the Potency entry is “inactive”.
`CCCCCn1c(=N)n(CC(O)COc2cccc(C)c2)c2ccccc21` (stereo not given): the Potency was 2.61 µM (active).
The result for `COc1ccc(/C=C/C(=O)Nc2ccc3nc4c(c(Nc5ccc(OC)c(OC)c5)c3c2)CCCC4)cc1` reads 3.69 µM (active); that for `COc1ccc(-c2nn(C)c3sc(C(=O)Nc4cccc(F)c4)cc23)cc1OC`, “inactive”; that for `CC(C)CCNC(=O)c1cccc(Nc2nc3ccccc3n3nnnc23)c1`, 4.14 µM (active).
Turning to `Cc1ccc(-c2nn3c(=O)cc(CN4CCN(C(=O)Nc5cc(Cl)ccc5C)CC4)nc3s2)cc1`, the Potency result was “inactive”.
As to `Cc1ccc2nc(/C(C#N)=C/c3cccc(Br)c3)[nH]c2c1`, the Potency result was “inactive”.
Take `COc1ccc(CNC(=O)CCCN2C(=O)CSc3c2c(C)nn3-c2ccccc2)cc1`: the Potency entry was “inactive”.
As to `CCOc1ccccc1NC(=O)Cn1ccn(Cc2ccc(C)cc2)c(=O)c1=O`, the Potency result is “inactive”.
Regarding `O=C(NCc1ccccc1Cl)c1cnc(N2CCCCC2)c2ccccc12`, the Potency result is “inactive”.
The result for `COc1ccc(NS(=O)(=O)c2ccc3c(c2)CCCN3C(=O)C2CCC2)cc1OC` reads “inactive”; that for `COc1ccc(Nc2c3c(nc4ccc(NC(=O)/C=C/c5cc(OC)c(OC)c(OC)c5)cc24)CCCC3)cc1OC`, 1.47 µM (active); that for `CC(C)Oc1ccc(CNC(=O)CCn2c(=O)c3cccn3c3ccc(F)cc32)cc1`, “inactive”.
As for `Cc1cc(C)cc(-n2c(SCC(N)=O)nc3c([nH]c4ccccc43)c2=O)c1`, the Potency entry is “inactive”.
For `CC(C)c1ccc(NC(=O)C2Cc3ccccc3N2C(=O)c2ccccc2)cc1` (stereo not given), the Potency result is “inactive”.
For `COc1ccc(-n2cc(C(=O)N(CCN(C)C)Cc3ccccc3)c3ccccc3c2=O)cc1` the value was “inactive”; for `Brc1ccc(Nc2c3c(nc4nncn24)CCC3)cc1`, 10.4 µM (active); for `CCCNC(=O)c1ccc2c(c1)N=C(CCC)c1ccccc1S2`, “inactive”.
With `COc1ccc2c(c1)c(=O)c(C(=O)c1ccc(C)cc1)cn2Cc1ccccc1F`, the Potency entry is “inactive”.
For `O=S(=O)(c1ccccc1)c1nc(-c2cccs2)oc1SCc1ccccc1F` the value was “inactive”; for `COc1ccccc1Nc1c2c(nc3ccc(NC(=O)c4ccc(N(C)C)cc4)cc13)CCCC2`, 2.07 µM (active); for `Cc1ccc(-c2nc(N3CCCC(C)C3)c3ccccc3n2)cc1` (stereo not given), “inactive”.
The result for `COc1ccc(CNc2oc(/C=C/c3cc(OC)c(OC)c(OC)c3)nc2C#N)cc1` reads “inactive”.
`O=C(Nc1ccc2oc(-c3ccc4ccccc4c3)nc2c1)c1cc(Br)ccc1Cl`: the Potency was 16.5 µM (active).
As for `CCOc1ccc(C2=C(C(C)=O)Sc3nnc(C)n3N2C(C)=O)cc1`, the Potency result was “inactive”.
Take `Cc1ccc(NC(=O)c2c(C)oc3ccc(O)c(CN(C)Cc4ccccc4)c23)c(C)c1`: the Potency entry was “inactive”.
In the case of `CCC1(C)CC(=O)c2c(ccc3oc(C(=O)NCc4ccccc4)c(C)c23)O1` (stereo not given), the Potency entry is “inactive”.
For `O=c1ccc(-c2ccccc2)nn1Cc1ccc(F)cc1Cl` the value was “inactive”; for `Cc1c(Cl)ccc2sc(NC(=O)c3ccc(S(=O)(=O)N4CCCc5ccccc54)cc3)nc12`, “inactive”; for `COc1ccc(C(=O)CC2(O)C(=O)N(Cc3cccc(C(F)(F)F)c3)c3ccccc32)cc1` (stereo not given), 4.65 µM (active).
For `CCOc1ccc(CN2C(=O)c3ccccc3Sc3ccc(C(=O)O)cc32)cc1`, the Potency entry is “inactive”.
The result for `CCc1ccc(NC(=O)c2cc(S(=O)(=O)NC3CCCC3)ccc2F)cc1` reads “inactive”; that for `COc1ccccc1CN1CCC(CNC(=O)c2cnn(-c3ccccc3Cl)c2C2CCN(C(=O)OC(C)(C)C)CC2)CC1`, “inactive”.
As to `COc1ccccc1NC(=O)Cn1c(SCC(=O)Nc2ccc(F)cc2)nc2ccccc21`, the Potency entry was “inactive”.
For `CCOc1ccc(-c2cc(C(=O)N3CCN(c4cccc(C(F)(F)F)c4)CC3)c3ccccc3n2)cc1` the value was “inactive”; for `CCN(CC)CCCNC(=O)c1nn(C)c2c1CSc1ccccc1-2`, “inactive”.
On to `Cc1cc(C)cc(NS(=O)(=O)c2ccc(-c3cc(C)no3)cc2)c1`, for which the Potency result was “inactive”.
For `Cc1cccc(C)c1NC(=O)Cn1c(=O)n(CCC(=O)NCc2ccccc2Cl)c(=O)c2sccc21` the value was “inactive”; for `CCc1ccc(C(=O)c2cnc3ccc(F)cc3c2S(=O)(=O)c2ccccc2)cc1`, 4.65 µM (active); for `CCc1ccc(-n2nc(C)c3c(C(=O)Nc4cc(OC)cc(OC)c4)cc(C)nc32)cc1`, “inactive”.
The result for `CCC(C)NC(=O)c1ccc2c(c1)N=C(C)c1cc(C)ccc1S2` (stereo not given) reads “inactive”.
`COc1ccc(N2CCN(CC(O)COc3ccc(C)c(C)c3)CC2)cc1` (stereo not given): the Potency entry is “inactive”.
Turning to `O=C(Nc1ccc(Cl)cc1F)c1cc(S(=O)(=O)NC2CCCCCC2)ccc1F`, the Potency entry is “inactive”.
The result for `CCc1ccc(CNC(=O)COc2cc(=O)n(CC)c3ccccc23)cc1` reads “inactive”; that for `O=C(NCC1CCN(Cc2cccc(Cl)c2)CC1)Nc1ccc(F)c(Cl)c1`, “inactive”.
Consider `CC(C)Oc1ccccc1-c1nc(SCC(=O)c2ccc(F)cc2)n[nH]1`, for which the Potency entry was “inactive”.
The result for `COc1ccc(Cn2c(C(=O)O)c(CNCC(C)c3ccccc3)c3ccc(OC)cc32)cc1` (stereo not given) reads “inactive”.
Take `COc1ccc(-c2nc3cc(NC(=O)Cc4ccc(Cl)cc4)ccc3o2)cc1OC`: the Potency is 3.29 µM (active).
As to `Cc1cccc(CC(=O)Nc2ccc3nc(N4CCC(C)CC4)cc(C)c3c2)c1`, the Potency result is “inactive”.
Turning to `COc1ccc(CCNC(=O)c2ccc3c(c2)N=C(C)c2cc(C)ccc2S3)cc1OC`, the Potency entry was “inactive”.
On to `Oc1c(C(Nc2ccccn2)c2ccccc2F)ccc2cccnc12` (stereo not given), for which the Potency result is “inactive”.
For `O=C(NCc1ccc(Cl)cc1Cl)c1cccc(N2CCCS2(=O)=O)c1`, the Potency entry is “inactive”.
With `CCCCC1CCC(C(=O)N2CC(=O)Nc3ccc(F)cc3C2c2ccc(F)cc2)CC1` (stereo not given), the Potency is 16.5 µM (active).
